Pf growth 96h – P. falciparum growth inhibition at 96 hours | P. falciparum luciferase reporter growth, 96 h | Potency, µM (highest dose often 28.7 µM), inactives show at the top dose activity change, negative = inhibition, hits mostly inhibitors | 320,000 tested, 6.9% active | AID 504834; note: % is set by controls: 0 for no effect and ±100 for the full control effect
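Delayed-death screen, second-generation endpoint: infected erythrocytes, 2% hematocrit, 0.05% parasitemia final; 96 hours at 37 C, 5% CO2; luciferase detection reagent; luminescence decrease equals reduced growth.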
Pf growth 48h – inhibits P. falciparum growth in the first generation, 48 h | Potency, µM (doses to about 28.7 µM), inactives show at the top dose activity change, negative = inhibition, actives largely listed as inhibitors | 310,000 tested, 5.9% active | P. falciparum luciferase growth in erythrocytes, 48 h | AID 504832; note: % is set by controls: 0 for no effect and ±100 for the full control effect
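Parasite viability was followed by luminescence of a genomically integrated firefly luciferase. Cultures held 0.1% parasitemia at 2% hematocrit (final), incubated under 5% CO2 at 37 C.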
SARS PLpro yeast – SARS-CoV PLP inhibition in yeast. S. cerevisiae expressing SARS-CoV PLpro, growth rescue. Potency, µM (top dose mostly 32.9 µM), for the others: top-dose activity, positive = growth rescue, usual class: activators. 330,000 tested, 0.19% active. AID 485353; calls by dose curve; note: 0% is about no effect; nearly all actives have a fitted effect of over 55% in size
HCV inhibitor – HCV inhibition. Potency, µM (top dose mostly 41.8 µM), for the others: at the highest dose activity change, negative = inhibition, hits mostly inhibitors. 340,000 tested, 3.4% active. Huh7.5.1 HCVcc-Cre infection, luciferase reporter, 44 h; note: % is set by controls: 0 for no effect and ±100 for the full control effect
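After 44 h co-culture of compound, cells and HCVcc-Cre (~0.5 moi), substrate is added for 15 min at room temperature and luciferase measured over 15 sec. Cells were seeded at 1,000/well and pre-cultured 4 h.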
AMA1 RON2 block – disrupts binding of P. falciparum AMA1 to RON2; AlphaScreen AMA1-biotinylated RON2 peptide binding; Potency, µM (top dose mostly 58.2 µM), for inactives: at the top dose activity change, negative = inhibition, usual class: inhibitors; 360,000 tested, 0.2% active;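 note: 0% = vehicle wells and -100% = peptide control; nearly all actives have a fitted effect of over 45% in size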
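AMA1 (3D7) with his tag at 25 nM final met compounds first, then biotinylated RON2 peptide at 25 nM; detection used donor plus acceptor beads, 10 µg/mL apiece, read by AlphaScreen after 30 min at room temperature.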
NS1 inh – inhibitors of influenza NS1 protein function; Potency, µM (highest dose often 46.1 µM), for the others: top-dose activity, positive = more growth; 270,000 tested, 0.4% active; AID 2326; calls by dose curve; note: actives are rising curves; nearly all actives have a fitted effect of over 50% in size
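Compounds were scored for reversing the slow growth caused by influenza A NS1 in S. cerevisiae, measured by optical density at 600 nm. Assay medium contained 2% galactose at pH 6.0; NS1-free yeast of the same strain were the positive control.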
* marks the source's active call; other numbers are inactive results; u = inconclusive; x = no result given; [ ] = another dose, or the depositor's remark. An excerpt weighted towards active compounds, which were near 12% of everything screened. Unless noted, calls come from the whole dose curve; as a rule, active = well fitted curve in the direction sought with a large enough effect; inconclusive = small, poorly fitted or top-dose-only effect, or another doubt; inactive = no such curve, though single readings can be large; an effect the other way counts as inactive or inconclusive. Potency is the fitted concentration of half-maximal effect.

SMILES	Pf growth 96h	Pf growth 48h	SARS PLpro yeast	HCV inhibitor	AMA1 RON2 block	NS1 inh
CCC(O)C1CCN(C(=O)c2cc(COc3ccc4ncccc4c3)on2)CC1 (stereo unspecified)	-5%	2%	0%	1.8µM*	1%	3%
O=C1NN(c2ccccc2)C(=O)C1=Cc1ccccc1O	x	x	x	x	5%	x
COc1cccc(Nc2nc(C)cc(C)c2C(N)=O)c1	0%	8%	2%	18%	-9%	16%
CSc1sc(C(=O)OC(C)C)c2c1C(=O)CC(C)(C)C2	u	7.4µM*	0%	-16%	-1%	5%
COc1cc(NC(=O)c2ccccc2)c(OC)cc1NC(=O)CN1C(=O)NC2(CCCCC2)C1=O	u	u	-2%	u	100%	x
O=C(N/N=C/c1cc2ccccc2nc1Cl)[C@H]1C[C@@H]1c1ccccc1	1.7µM*	2.6µM*	4%	u	-7%[2.32 µM]	14%
NS(=O)(=O)c1ccc(CCNC(=S)NC2CCCCC2)cc1	25%	0%	0%	-11%	4%	-5%
Cc1nn(C)c(C)c1CN(C)C(=O)c1nn2c(c1Br)NC(c1cccs1)CC2C(F)(F)F (stereo unspecified)	9.3µM*	u	12%	-5%	9%	9%
Cc1csc(NC(=O)CSc2sc3c(O)cc(=O)[nH]c3c2C#N)n1	2.1µM*	28%	11%	6%	u	15%
O=C(NCCOc1nc(N2CCOCC2)nc(N2CCOCC2)n1)Nc1ccccc1	5%	-22%	2%	u	1%	9%
O=C(CN1C(=O)C2C3C=CC(C3)C2C1=O)NCCc1ccccc1 (stereo unspecified)	37%	21%	3%	1%	0%	-4%
CCCc1cc(-n2ccnc2)n2c(nc3ccccc32)c1C#N	u	u	2%	2%	0%	1%
Oc1cc(NCc2ccc(F)cc2)cc2cccnc12	1.9µM*	2.6µM*	0%	x	x	x
CCC(CO)Oc1cc(NCc2ccc(OC)cc2)c2ncn(C(C)C)c2c1 (stereo unspecified)	u	15µM*	-17%	u	-24%	x
CCN1CCN(CCc2nc3cc(NC(=O)COc4ccc(Cl)cc4)ccc3n2C)CC1	6.6µM*	5.2µM*	-1%	u	14%	-1%
CSCCC(NC(=O)/C(=C\c1ccc(Cl)cc1)NC(=O)c1ccccc1)C(=O)O (stereo unspecified)	2%	-9%	1%	10%	3%	0%
CCOC(=O)c1ccccc1NC(=O)c1c(F)c(F)c(F)c(F)c1F	10%	-5%	-26%	10µM*	9%	-124%
CCCCN(C(=O)CSc1n[nH]c(-c2ccc(C)cc2)n1)c1c(N)n(CCCC)c(=O)[nH]c1=O	u	u	x	-17%	14%	x
O=C(Nc1ccc(N2CCN(Cc3ccccc3F)CC2)cc1)c1ccc([N+](=O)[O-])o1	u	1.9µM*	2%	u	-23%	21%
COc1ccccc1NC(=O)Cn1c(C)nc2c(sc(=S)n2Cc2ccco2)c1=O	u	-8%	11%	13µM*	-8%	19%
O=C(COc1ccc(Br)cc1)NCCO	u	35%	-2%	-4%	9%	12%
CC(CCN1CCC(CN2C(=O)C(=O)NC[C@@H]2Cc2ccccc2)CC1)c1ccccc1 (stereo partly specified)	x	x	x	9%	4%	x
CN(C)c1ccc(C(CNC(=O)c2ccc(C#N)cc2)c2c[nH]c3ccccc23)cc1 (stereo unspecified)	u	u	10%	u	14µM*	28%
CC(=O)c1cn(CC(=O)Nc2ccc(C)cc2C)c2ccccc12	x	u	-11%	5.6µM*	0%	4%
COc1ccc(NS(=O)(=O)c2cc([N+](=O)[O-])ccc2N/N=C/c2c(C)[nH]c3ccccc23)cc1	x	x	x	11µM*	-10%	x
SMILES	Pf growth 96h	Pf growth 48h	SARS PLpro yeast	HCV inhibitor	AMA1 RON2 block	NS1 inh
O=C(NCc1ccccc1CN1CCCC1)c1cc2cc(Cl)ccc2o1	u	13µM*	-4%	10µM*	-2%	x
CC1(C)NC(=O)N(CC(O)COc2ccccc2C(=O)Nc2ccccc2)C1=O (stereo unspecified)	13µM*	-10%	3%	0%	9%	-2%
N#C/C(=C\c1ccc(OCCN2CCOCC2)cc1)C(=O)Nc1ccccc1F	108%	3%	-8%	8%	-4%	10%
CCOC(=O)[C@H]1[C@H]2COc3ccccc3[C@@H]2N2C(=O)CN(Cc3ccc(C)cc3)C(=O)[C@@]12C	x	x	1%	15%	-3%	x
CCOC(=O)C1CCCN(C(=O)CCCn2nnnc2CN2CCC(C)CC2)C1 (stereo unspecified)	u	6%	-5%	17%	11%	-12%
NC(=S)NNc1cccc2cccnc12	u	7.4µM*	0%	u	-27%	0%
Cc1cc(C)c2oc(C(=O)N(Cc3ccccc3)C3CCS(=O)(=O)C3)cc(=O)c2c1 (stereo unspecified)	u	-22%	0%	20%	-13%	-7%
O=C(Cn1c(C(=O)N2CCN(C3CCCCC3)CC2)cc2sccc21)c1ccccc1	-11%	u	3%	-23%	-19%	2%
Cc1nnc(SC(C)C(=O)Nc2ccc3c(c2)OCCO3)s1 (stereo unspecified)	10µM*	8%	-6%	3%	-2%	-7%
COc1cccc(C(=O)Nc2ccc(NC(=O)C3CC3)cn2)c1	8.3µM*	152%	-2%	16%	-15%	-10%
COc1cc(NC(=O)[C@@H](NC(=O)N2CCn3c2nc2ccccc23)C(C)C)cc(OC)c1	u	u	-8%	u	73%	2%
CC1(C(=O)NCc2cccc(Cl)c2)Cc2c(-c3ccc4c(c3)OCO4)ccnc2O1 (stereo unspecified)	x	x	x	x	-12%	x
COc1ccc(NC(=O)CN(C)C(=O)c2ccc(N3CCCCC3)c([N+](=O)[O-])c2)cc1	-24%	-12%	-3%	u	-15%	x
CCC(=O)NC1=C(NC(C)c2ccccc2)C(=O)c2ccccc2C1=O (stereo unspecified)	0.93µM*	x	-4%	-2%	-14%	-3%
CCN(Cc1nc2ccccc2c(=O)[nH]1)C(=O)c1cc(C2CC2)nn1-c1ccccc1	9.3µM*	u	15%	u	25%	x
